Values joined by “and” are separate entries in the source; they are usually repeats but may differ in a detail not shown here. Identical values can stand only once. Results filed as inconclusive are left out. Active and inactive are the calls of the source. Unless noted, calls follow the shape of the dose curve; as a rule, active = well fitted curve in the direction sought with a large enough effect; inconclusive = small, poorly fitted or top-dose-only effect, or another doubt; inactive = no such curve, though single readings can be large; an effect the other way counts as inactive or inconclusive.
What was measured:
[1] = target: Cytochrome P450 1A2 (Homo sapiens) (UniProt P05177); assay: p450-cyp1a2 (AID 410; calls by dose curve; also: potency is read from the fitted curve at half-maximal effect;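 as to activity change, negative = inhibition: -100% = full effect of reference inhibitor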)
Method in brief: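 Read-out is luminescence from luciferin produced by CYP1A2 demethylation of Luciferin-ME (100uM, at Km). Detection reagent stopped the 60 min NADPH-dependent reaction; signals were normalized to 57 uM furafylline.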

[2] = target: Glucocorticoid receptor (Homo sapiens) (UniProt P04150); assay: GR-GFP Redistribution (AID 450;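 active = compounds whose dose series gives a full or clear partial fitted curve of increased nuclear translocation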; also: potency is read from the fitted curve at half-maximal effect); conditions: U2OS GR-GFP nuclear translocation, laser cytometry, 2 h
[3] = target: Glucocorticoid receptor (Homo sapiens) (UniProt P04150); assay: GR-EFC Redistribution (AID 451; calls by dose curve; also: potency is read from the fitted curve at half-maximal effect); conditions: CHO-K1 GR-EFC translocation, beta-gal luminescence, 2 h
Method in brief: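 Translocation of GR-ED fusion to nuclear EA restores b-gal, read by luminescence after 1 h room-temperature detection. Engineered CHO-K1 biosensor cells, 1,000/well, exposed 2 h at 37 C to titrations up to 46 uM final.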

[4] = target: Mitogen-activated protein kinase 10 (Mus musculus) (UniProt Q61831); assay: JNK3 AlphaScreen Assay (AID 530; active = well fitted curve in either direction with a large enough effect, not every such curve was filed as active;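 also: kinase came from lysate of stimulated human HepG2 cells; signal reports phosphorylation of biotinylated GST-cJun 1-79 at Ser73 with 10 µM ATP; % is scaled to controls: 0 for no effect and ±100 for the full control effect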)
Method in brief: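 Kinase buffer: 20 mM Tris-HCl pH 7.6, 10 mM MgCl2, 1 mM DTT, 0.1 mM Na3VO4, 0.01% Tween-20; ATP 10 uM. Substrate biotin-GST-cJun(1-79), enzyme from activated HepG2 lysates. Detection by Ser73 phospho-antibody AlphaScreen.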

[5] = target: 3',5'-cyclic-AMP phosphodiesterase 4B (Homo sapiens) (UniProt Q07343); assay: qHTS Assay for Inhibitors of PDE-IV (AID 607; active = well fitted activation curve with a large enough effect in the main read-out, with a control signal flat, not every such curve was filed as active; also: % of control where 0% means no effect)
Method in brief: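 HEK293 ACTOne cells with CNG channel (1000/well), endogenous PDE4; membrane potential dye, compounds up to 22.9 uM final. Fluorescence Ex 535/Em 590; RO 20-1724 (100 uM final) as reference.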

[6] = qHTS Assay for Lipid Storage Modulators (AID 1519; calls by dose curve; as to activity change, negative = inhibition: % is scaled to controls: 0 for no effect and ±100 for the full control effect); conditions: Drosophila S3 cells, BODIPY lipid droplet/cell ratio, laser cytometry, cells loaded with oleic acid; for activity change, negative = inhibition: at 57.5 µM (top of the series)
Method in brief: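 Cells seeded at 5,000 per well were treated with compounds over a concentration series and loaded with oleic acid (400 uM, as added). Lipid droplet fluorescence (488 nm excitation, 500-530 nm channel) was read by laser-scanning cytometry and normalized to 20 uM Triacsin C.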

[7] = target: DNA dC->dU-editing enzyme APOBEC-3G (Homo sapiens) (UniProt Q9HC16); assay: qHTS for inhibitors of Vif-A3G interactions: Validation (AID 588379); also: 0% is about no effect
Method in brief: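 Yellow fluorescence (Ex 488, Em 500-530) of Vif-coexpressing HeLa A3G-eYFP cells, scanned by Acumen cytometer, reports blocked A3G degradation. Cells plated at 700/well overnight at 37 deg C before compound addition, then a further overnight compound incubation at 37 deg C.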

[8] = test system: Zika virus NS2B-NS3 protease; assay: Primary screen GU AMC qHTS for Zika virus inhibitors (AID 1347154); also: nearly all actives have a fitted effect of over 70% in size; also: potency is read from the fitted curve at half-maximal effect;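 as to activity change, negative = inhibition: 0% = no-inhibitor control and -100% = no-enzyme control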
Method in brief: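 Fluorogenic AMC-substrate cleavage by noncovalent NS2B-NS3 protease complex (25 nM, pH 8.0 Tris buffer with Tween 20) followed for 15 minutes at room temperature (~20% conversion). Percent inhibition from ex340/em450 signal change, fitted by 4-parameter Hill equation.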

[9] = Primary qHTS for small molecule stabilizers of the endoplasmic reticulum resident proteome: Secreted ER Calcium Modulated Protein (SERCaMP) assay (AID 1508630); also: potency is read from the fitted curve at half-maximal effect; as to activity change, negative = inhibition: % is scaled to controls: 0 for no effect and ±100 for the full control effect
Method in brief: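 The SH-SY5Y reporter protocol was run at 3 concentrations up to 38.3 uM (primary) or 11 concentrations (follow-up): 16 h compound, 100 nM thapsigargin for 4 h, then extracellular luciferase luminescence.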

[10] = target: Ubiquitin carboxyl-terminal hydrolase 1 (Homo sapiens) (UniProt O94782); assay: Inhibitors of USP1/UAF1: Pilot qHTS (AID 504865);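 also: rhodamine fluorescence freed from ubiquitin-rhodamine substrate followed over time; top concentration of the series differs between compounds; % is scaled to controls: 0 for no effect and ±100 for the full control effect; nearly all actives have a fitted effect of over 35% in size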
Method in brief: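 In 50mM HEPES pH 7.8 containing 0.5mM EDTA, 1mM TCEP, 0.1 mg/ml BSA and 0.01% Tween-20, 1nM USP1/UAF1 is exposed to compound for 15 min, then Ub-Rho (150nM final) is added and fluorescence is read over time.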

[11] = target: Guanine nucleotide-binding protein G(i) subunit alpha-1 (Homo sapiens) (UniProt P63096); assay: qHTS Assay for Inhibitors of RGS12 GoLoco Motif Activity (Green Fluorophore) (AID 879);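 also: 0% = labeled peptide with Gαi1 and full inhibition = labeled peptide alone without protein; negative values mean loss of peptide binding seen as reduced polarization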
Method in brief: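 A drop in FITC polarization marked displacement of the FITC-tagged RGS12 GoLoco peptide (10 nM) from Gαi1 (50 nM). Compounds were incubated 10 min at room temperature in Tris pH 7.5 buffer containing 150 mM NaCl, 0.1 mM GDP and 0.05% NP40; unlabeled peptide titration served as control.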

[12] = target: Cytochrome P450 2C19 (Homo sapiens) (UniProt P33261); assay: qHTS Assay for Inhibitors and Substrates of Cytochrome P450 2C19 (AID 899); also: potency is read from the fitted curve at half-maximal effect; nearly all actives have a fitted effect of over 60% in size
Method in brief: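 Reactions contain 5nM enzyme, 10uM Luciferin-H EGE (KM) and 50mM KPO4; compound preincubates 10 min at 37C, NADPH regeneration starts turnover for 60 min. Luminescence after detection reagent gives activity.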

[13] = target: Cytochrome P450 2D6 (Homo sapiens) (UniProt P10635); assay: qHTS Assay for Inhibitors and Substrates of Cytochrome P450 2D6 (AID 891); also: potency is read from the fitted curve at half-maximal effect; nearly all actives have a fitted effect of over 60% in size
Method in brief: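 Luminescent read-out of luciferin formed by 5 nM human CYP2D6 demethylating 30 uM Luciferin-ME EGE (Km level) over 60 min at room temperature after NADPH regeneration addition. Data normalized to full inhibition by 1.43 uM quinidine.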

[14] = measured here: cell count channel max response
[15] = measured here: lipid channel max response

Sequence of Ubiquitin carboxyl-terminal hydrolase 1 (Homo sapiens) (O94782 whole entry, looked up): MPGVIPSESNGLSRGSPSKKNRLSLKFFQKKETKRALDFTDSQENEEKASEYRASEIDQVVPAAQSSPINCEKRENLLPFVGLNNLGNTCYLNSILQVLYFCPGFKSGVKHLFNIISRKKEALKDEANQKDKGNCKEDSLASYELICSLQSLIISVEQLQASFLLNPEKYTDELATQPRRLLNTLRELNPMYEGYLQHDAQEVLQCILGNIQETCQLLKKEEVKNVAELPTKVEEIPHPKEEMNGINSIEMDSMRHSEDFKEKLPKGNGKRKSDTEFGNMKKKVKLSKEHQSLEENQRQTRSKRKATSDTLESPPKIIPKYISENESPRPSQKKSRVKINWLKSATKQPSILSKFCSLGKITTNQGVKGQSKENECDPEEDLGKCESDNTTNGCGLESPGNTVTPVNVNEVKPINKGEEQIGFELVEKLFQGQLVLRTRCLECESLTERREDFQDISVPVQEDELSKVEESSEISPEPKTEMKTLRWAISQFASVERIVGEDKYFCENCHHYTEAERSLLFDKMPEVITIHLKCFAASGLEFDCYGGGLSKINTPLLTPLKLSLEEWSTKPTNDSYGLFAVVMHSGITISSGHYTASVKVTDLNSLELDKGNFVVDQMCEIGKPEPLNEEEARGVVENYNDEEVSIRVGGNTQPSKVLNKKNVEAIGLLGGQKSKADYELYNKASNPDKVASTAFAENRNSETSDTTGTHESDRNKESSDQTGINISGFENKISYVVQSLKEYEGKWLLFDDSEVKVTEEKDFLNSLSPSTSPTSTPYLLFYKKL
Sequence of 3',5'-cyclic-AMP phosphodiesterase 4B (Homo sapiens) (Q07343 whole entry, looked up): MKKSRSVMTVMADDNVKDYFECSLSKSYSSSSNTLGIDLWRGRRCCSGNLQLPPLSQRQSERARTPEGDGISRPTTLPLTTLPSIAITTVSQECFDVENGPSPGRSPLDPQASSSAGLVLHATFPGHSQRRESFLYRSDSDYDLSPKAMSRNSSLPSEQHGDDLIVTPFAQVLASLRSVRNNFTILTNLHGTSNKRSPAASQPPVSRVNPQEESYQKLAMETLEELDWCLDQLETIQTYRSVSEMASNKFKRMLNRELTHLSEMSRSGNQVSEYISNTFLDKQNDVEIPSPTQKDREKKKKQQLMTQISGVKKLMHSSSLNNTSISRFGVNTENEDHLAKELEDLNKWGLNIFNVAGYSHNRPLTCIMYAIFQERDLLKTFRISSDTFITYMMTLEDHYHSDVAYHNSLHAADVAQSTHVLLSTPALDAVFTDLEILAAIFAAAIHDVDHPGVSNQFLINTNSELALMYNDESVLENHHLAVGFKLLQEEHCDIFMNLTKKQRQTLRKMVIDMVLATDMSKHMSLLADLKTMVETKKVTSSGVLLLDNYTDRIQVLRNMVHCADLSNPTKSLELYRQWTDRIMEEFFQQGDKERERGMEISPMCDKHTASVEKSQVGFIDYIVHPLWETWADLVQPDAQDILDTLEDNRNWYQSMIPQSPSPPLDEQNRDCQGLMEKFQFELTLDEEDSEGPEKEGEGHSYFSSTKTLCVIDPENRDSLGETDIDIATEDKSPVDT
Sequence of DNA dC->dU-editing enzyme APOBEC-3G (Homo sapiens) (Q9HC16 whole entry, looked up): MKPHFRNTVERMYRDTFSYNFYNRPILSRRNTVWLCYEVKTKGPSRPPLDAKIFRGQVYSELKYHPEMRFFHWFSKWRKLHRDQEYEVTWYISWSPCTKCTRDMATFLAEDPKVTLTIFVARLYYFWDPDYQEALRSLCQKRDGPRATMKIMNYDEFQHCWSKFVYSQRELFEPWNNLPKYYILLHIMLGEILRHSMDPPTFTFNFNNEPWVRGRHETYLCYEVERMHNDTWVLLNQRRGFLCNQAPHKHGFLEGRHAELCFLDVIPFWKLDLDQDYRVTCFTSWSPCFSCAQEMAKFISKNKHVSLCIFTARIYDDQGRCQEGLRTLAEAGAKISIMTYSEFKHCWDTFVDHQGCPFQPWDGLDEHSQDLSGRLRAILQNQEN
Sequence of Cytochrome P450 1A2 (Homo sapiens) (P05177 whole entry, looked up): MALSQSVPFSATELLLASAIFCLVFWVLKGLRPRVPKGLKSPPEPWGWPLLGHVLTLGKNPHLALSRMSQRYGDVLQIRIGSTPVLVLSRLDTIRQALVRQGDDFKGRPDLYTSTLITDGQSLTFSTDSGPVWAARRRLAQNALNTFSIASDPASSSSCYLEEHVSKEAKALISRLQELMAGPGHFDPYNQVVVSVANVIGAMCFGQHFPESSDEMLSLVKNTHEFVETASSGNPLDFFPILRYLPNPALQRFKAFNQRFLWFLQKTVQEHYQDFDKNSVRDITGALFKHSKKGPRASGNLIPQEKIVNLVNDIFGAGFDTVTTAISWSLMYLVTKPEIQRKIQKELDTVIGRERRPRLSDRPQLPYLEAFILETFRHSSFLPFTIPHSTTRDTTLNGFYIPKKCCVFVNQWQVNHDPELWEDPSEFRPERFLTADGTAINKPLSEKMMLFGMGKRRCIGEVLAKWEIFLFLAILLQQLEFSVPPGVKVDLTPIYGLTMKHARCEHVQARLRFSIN
Sequence of Glucocorticoid receptor (Homo sapiens) (P04150 whole entry, looked up, the tested form may be a part): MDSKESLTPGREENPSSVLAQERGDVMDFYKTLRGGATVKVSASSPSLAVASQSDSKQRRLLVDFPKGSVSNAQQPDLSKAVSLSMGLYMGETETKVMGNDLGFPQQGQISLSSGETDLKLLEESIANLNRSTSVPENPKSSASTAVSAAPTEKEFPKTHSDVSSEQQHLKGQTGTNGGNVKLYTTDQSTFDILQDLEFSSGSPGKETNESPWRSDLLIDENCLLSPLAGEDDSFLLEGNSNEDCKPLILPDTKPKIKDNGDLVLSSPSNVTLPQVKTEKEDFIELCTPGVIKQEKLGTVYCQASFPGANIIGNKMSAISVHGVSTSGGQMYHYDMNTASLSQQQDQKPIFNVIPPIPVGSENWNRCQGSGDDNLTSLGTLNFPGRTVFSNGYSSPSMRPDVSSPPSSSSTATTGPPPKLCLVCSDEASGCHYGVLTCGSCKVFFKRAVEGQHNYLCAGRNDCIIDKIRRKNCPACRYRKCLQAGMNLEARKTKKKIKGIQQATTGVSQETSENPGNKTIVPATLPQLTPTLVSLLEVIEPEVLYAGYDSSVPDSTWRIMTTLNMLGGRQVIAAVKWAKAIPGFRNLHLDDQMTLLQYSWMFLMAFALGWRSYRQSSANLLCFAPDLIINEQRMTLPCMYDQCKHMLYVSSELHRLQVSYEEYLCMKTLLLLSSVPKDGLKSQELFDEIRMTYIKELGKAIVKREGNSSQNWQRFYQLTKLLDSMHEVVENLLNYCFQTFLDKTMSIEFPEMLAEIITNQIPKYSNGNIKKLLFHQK
Sequence of Cytochrome P450 2D6 (Homo sapiens) (P10635 whole entry, looked up): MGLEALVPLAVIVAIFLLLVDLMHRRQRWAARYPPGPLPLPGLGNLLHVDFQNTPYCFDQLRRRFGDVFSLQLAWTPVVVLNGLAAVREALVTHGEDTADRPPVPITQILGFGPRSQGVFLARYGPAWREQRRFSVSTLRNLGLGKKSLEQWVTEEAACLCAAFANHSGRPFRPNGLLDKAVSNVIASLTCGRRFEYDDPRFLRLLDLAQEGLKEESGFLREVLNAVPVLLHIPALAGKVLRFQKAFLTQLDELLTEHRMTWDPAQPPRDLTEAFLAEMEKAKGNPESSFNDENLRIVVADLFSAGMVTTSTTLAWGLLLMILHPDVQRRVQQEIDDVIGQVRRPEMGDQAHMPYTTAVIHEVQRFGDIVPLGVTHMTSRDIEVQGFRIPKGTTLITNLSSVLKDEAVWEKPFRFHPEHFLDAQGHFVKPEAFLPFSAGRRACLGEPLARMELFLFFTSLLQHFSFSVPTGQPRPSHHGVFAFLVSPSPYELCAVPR
Sequence of Guanine nucleotide-binding protein G(i) subunit alpha-1 (Homo sapiens) (P63096 whole entry, looked up): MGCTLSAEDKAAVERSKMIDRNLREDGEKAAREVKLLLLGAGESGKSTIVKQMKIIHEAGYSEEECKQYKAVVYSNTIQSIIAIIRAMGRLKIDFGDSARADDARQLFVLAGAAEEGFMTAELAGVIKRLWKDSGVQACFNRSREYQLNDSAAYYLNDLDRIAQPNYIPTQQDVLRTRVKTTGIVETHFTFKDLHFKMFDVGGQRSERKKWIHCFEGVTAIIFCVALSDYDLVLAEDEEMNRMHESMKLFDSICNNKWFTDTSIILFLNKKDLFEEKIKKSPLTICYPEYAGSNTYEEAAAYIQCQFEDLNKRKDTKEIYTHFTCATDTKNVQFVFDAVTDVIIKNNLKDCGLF
Sequence of Cytochrome P450 2C19 (Homo sapiens) (P33261 whole entry, looked up): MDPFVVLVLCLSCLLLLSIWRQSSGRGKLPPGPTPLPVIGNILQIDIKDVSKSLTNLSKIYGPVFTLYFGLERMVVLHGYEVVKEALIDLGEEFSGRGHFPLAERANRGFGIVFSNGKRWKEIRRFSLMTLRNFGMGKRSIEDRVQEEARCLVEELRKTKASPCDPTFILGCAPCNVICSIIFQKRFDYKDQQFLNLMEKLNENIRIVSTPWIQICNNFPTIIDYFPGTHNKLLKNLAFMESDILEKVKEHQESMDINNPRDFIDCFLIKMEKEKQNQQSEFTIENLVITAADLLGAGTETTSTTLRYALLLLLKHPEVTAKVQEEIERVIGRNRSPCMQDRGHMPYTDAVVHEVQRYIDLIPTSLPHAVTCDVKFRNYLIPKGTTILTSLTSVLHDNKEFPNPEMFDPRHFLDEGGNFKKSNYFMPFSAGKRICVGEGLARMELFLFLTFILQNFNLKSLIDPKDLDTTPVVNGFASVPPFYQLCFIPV

NC(=O)C[C@H](NC(=O)Cc1ccc(O)cc1O)C(=O)O
-24%: max response [6, 15]
inactive: Potency [1] | Potency [2] > 46 µM | Potency [3] > 46 µM | Potency [4] | Potency [5] | activity change, negative = inhibition [6] -1.96% | Potency [7] | Potency [8] | Potency [9]
-23.7%: max response [6, 14]

N[C@@]1(C(=O)O)CN[C@H](C(=O)O)C1
0.388%: max response [6, 14]
inactive: Potency [2] > 46 µM | Potency [3] > 46 µM | Potency [4] | Potency [5] | activity change, negative = inhibition [6] -1.74% | Potency [10] | Potency [7] | Potency [8] | Potency [9]
-1.87%: max response [6, 15]
active: Potency [1] 31.6 µM

NC(=O)CCCCn1ccc(NC(N)=NCC(F)(F)F)n1
inactive: Potency [2] > 46 µM | Potency [3] > 46 µM | Potency [4] | activity change, negative = inhibition [6] 1.74% | Potency [10] | Potency [7] | Potency [8] | Potency [9]
5.7%: max response [6, 14]
6.79%: max response [6, 15]

CC[C@](N)(CCC(=O)O)C(=O)O
20.6%: max response [6, 14]
active: Potency [1] 20 µM
15.7%: max response [6, 15]
inactive: Potency [2] > 46 µM | Potency [3] > 46 µM | Potency [4] | activity change, negative = inhibition [6] -0.484% | Potency [10] | Potency [7] | Potency [8] | Potency [9]

N[C@H](C(=O)O)c1ccc(C(=O)O)c(O)c1
inactive: Potency [1] | Potency [2] > 46 µM | Potency [3] > 46 µM | Potency [4] | Potency [5] | activity change, negative = inhibition [6] 2.68% | Potency [10] | Potency [7] | Potency [9]
-19.5%: max response [6, 14]
active: Potency [8] 26.7 µM
-17.3%: max response [6, 15]

C[C@](N)(COP(=O)(O)O)C(=O)O
active: Potency [9] 31.6 µM
inactive: Potency [2] > 46 µM | Potency [3] > 46 µM | Potency [4] | activity change, negative = inhibition [6] 4.7% | Potency [10] | Potency [7] | Potency [8]
21.4%: max response [6, 15]
16.3%: max response [6, 14]

CC(C)SC(=N)N
inactive: Potency [1] | Potency [2] > 46 µM | Potency [3] > 46 µM | Potency [4] | Potency [5] | activity change, negative = inhibition [6] -0.874% | Potency [10] | Potency [7] | Potency [8] | Potency [9]
-3.81%: max response [6, 15]
1.11%: max response [6, 14]

C[C@@](N)(C(=O)O)c1ccc(S(=O)(=O)O)cc1
13.8%: max response [6, 15]
inactive: Potency [1] | Potency [2] > 46 µM | Potency [3] > 46 µM | Potency [4] | Potency [5] | activity change, negative = inhibition [6] -0.133% | Potency [10] | Potency [7] | Potency [8] | Potency [9]
9.59%: max response [6, 14]

N[C@H](C(=O)O)[C@@H]1C[C@@H]1C(=O)O
-19.5% and 5.06%: max response [6, 15]
-21% and 5.3%: max response [6, 14]
inactive: Potency [1] | Potency [2] > 46 µM | Potency [3] > 46 µM | Potency [4] | Potency [5] | outcome [11] | activity change, negative = inhibition [6] 0.571% and -0.444% | Potency [10] | Potency [7] | Potency [8] | Potency [9]

NCCCNCCCCN(CCCN)/[N+]([O-])=N/O
-8.77%: max response [6, 14]
inactive: Potency [2] > 46 µM | Potency [3] > 46 µM | Potency [4] | Potency [5] | activity change, negative = inhibition [6] -0.752% | Potency [10] | Potency [7] | Potency [8] | Potency [9]
-8.94%: max response [6, 15]

OC[C@@H]1O[C@@H](n2cnc3c(N[C@H]4CCC[C@@H]4O)ncnc32)[C@H](O)[C@H]1O
-18.9%: max response [6, 14]
inactive: Potency [2] > 46 µM | Potency [3] > 46 µM | Potency [4] | Potency [5] | activity change, negative = inhibition [6] 3.72% | Potency [10] | Potency [7] | Potency [8] | Potency [9]
-17.5%: max response [6, 15]

Cc1o[nH]c(=O)c1CC[C@H](N)C(=O)O
-7.36%: max response [6, 14]
-2.41%: max response [6, 15]
inactive: Potency [2] > 46 µM | Potency [3] > 46 µM | Potency [4] | Potency [5] | activity change, negative = inhibition [6] 4.78% | Potency [10] | Potency [7] | Potency [8] | Potency [9]

NC1(C(=O)O)C[C@@H](C(=O)O)[C@H](C(=O)O)C1
active: Potency [12] 7.94 µM
8.99% and 4.7%: max response [6, 14]
inactive: Potency [2] > 46 µM | Potency [3] > 46 µM | Potency [4] | Potency [5] | activity change, negative = inhibition [6] 7.04% and 6.44% | Potency [10] | Potency [7] | Potency [8] | Potency [9]
18.3% and 11.3%: max response [6, 15]

C[C@H](NC[C@H](O)CP(=O)(O)Cc1ccccc1)c1ccc(Cl)c(Cl)c1
inactive: Potency [2] > 46 µM | Potency [3] > 46 µM | Potency [4] | Potency [5] | activity change, negative = inhibition [6] 2.58% | Potency [10] | Potency [7] | Potency [8] | Potency [9]
active: Potency [13] 0.0501 µM
0.952%: max response [6, 14]
5.21%: max response [6, 15]

N[C@H](C(=O)O)C1[C@H](C(=O)O)[C@H]1C(=O)O (some centres not stated)
-12.9%: max response [6, 15]
-12.3%: max response [6, 14]
active: Potency [13] 7.94 µM
inactive: Potency [2] > 46 µM | Potency [3] > 46 µM | Potency [4] | Potency [5] | activity change, negative = inhibition [6] 1.13% | Potency [10] | Potency [7] | Potency [8] | Potency [9]

N[C@H](C(=O)O)c1cccc(O)c1
inactive: Potency [2] > 46 µM | Potency [3] > 46 µM | Potency [4] | activity change, negative = inhibition [6] 7.87% | Potency [10] | Potency [7] | Potency [8] | Potency [9]
12.7%: max response [6, 14]
24.7%: max response [6, 15]

Reference: PubChem BioAssay (NCATS)
